Laboratory results taken from PubChem BioAssay AID521 (Sanford-Burnham Center for Chemical Genomics, 2006).
About 730 (0.66%) of roughly 110,000 compounds were called active. No stated cut-off is given here; in the data, active means inhibition above about 50%; inconclusive means no clear call, values can overlap the other calls; inactive means below that. Only a selection was taken, and actives are over-represented in it overall.

target: Tyrosine-protein phosphatase non-receptor type 7 (Homo sapiens) (UniProt P35236); experiment: inhibitors of human HePTP phosphatase, primary screen, biochemical, absorbance, leukemia target (AID 521); details: recombinant HePTP phosphatase activity, OD absorbance; at 20 µM; hits give high values;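 further: plate controls were vehicle for no effect and reference inhibitor for full effect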
Sequence (P35236 whole entry, looked up): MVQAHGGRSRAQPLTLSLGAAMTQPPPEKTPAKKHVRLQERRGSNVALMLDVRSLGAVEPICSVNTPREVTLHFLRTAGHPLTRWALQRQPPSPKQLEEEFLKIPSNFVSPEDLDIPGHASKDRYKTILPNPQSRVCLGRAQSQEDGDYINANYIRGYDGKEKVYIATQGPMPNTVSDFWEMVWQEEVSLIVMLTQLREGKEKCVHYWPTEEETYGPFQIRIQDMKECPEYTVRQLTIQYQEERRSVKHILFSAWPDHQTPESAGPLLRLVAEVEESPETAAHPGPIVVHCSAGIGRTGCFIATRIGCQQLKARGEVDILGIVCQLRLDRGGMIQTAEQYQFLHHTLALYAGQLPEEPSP

inhibition, active:
Cc1ccc(-c2cc(C(=O)N3CCCCCC3)c3ccccc3n2)o1 78.1%
CCOc1ccccc1NC(=O)c1c(NC(=O)c2cccs2)sc2c1CCC(C)C2 (centres undefined) 74.5%
O=C(O)C1C2C=CC(O2)C1C(=O)Nc1nccs1 (centres undefined) 104%
O=C(c1ccc2c(c1)OCO2)N1CCOCC1 104%
Cc1ccc(-c2cc(C(=O)NCc3ccccc3)c3ccccc3n2)o1 53.4%
Cc1ccc(N2NC(=O)/C(=C/c3ccc4c(c3)OCO4)C2=O)cc1Cl 66.6%
O=C(O)CCCCCCCCCCN1C(=O)/C(=C/c2ccc(Br)cc2)SC1=S 70.7%
CCOc1cc(C(=O)Nc2cccc(F)c2)cc(OCC)c1OCC 104%

inhibition, inactive:
CCN(CC)c1ccc(C=C2C(=O)N(C)C(=O)N(C)C2=O)c(O)c1 -4.9%
CN(N)c1nc(N2CCCC2)nc(N2CCCC2)n1 -2.9%
CCOC(=O)C1=C(C)N=c2s/c(=C\c3ccc4c(c3)OCO4)c(=O)n2C1c1ccc(C)cc1 (centres undefined) 1.8%
COc1cc2c(cc1NC(=O)c1c(-c3c(F)cccc3Cl)noc1C)oc1ccccc12 -5.8%
O=C(Nc1cccnc1)c1cnn2c1NC(c1ccco1)CC2C(F)(F)F (centres undefined) 0.1%
COc1ccccc1C(=O)NC(NC(=O)c1ccccc1OC)c1ccc(Br)cc1 7.8%
COc1ccc(Cl)cc1C(=O)Nc1ccc2c3c(cccc13)CC2 -1.6%
CN(C)c1ccc(C2/C(=C(\O)c3ccccc3)C(=O)C(=O)N2CCCC(=O)O)cc1 (centres undefined) 3.2%
O=C1NC(=S)N/C1=C/c1ccc(-c2cccc(Br)c2)o1 3.7%
COc1ccccc1NCN1C(=O)S/C(=C/c2ccccc2F)C1=O -9.9%
O=C(Nc1nccs1)C(c1ccccc1)c1ccccc1 -5.8%
O=[N+]([O-])c1ccc(C=NC23CN4CN(CN(C4)C2)C3)s1 4.4%
Cc1ccc2ccc3cccc(S(=O)(=O)O)c3c2n1 2.1%
Cc1c(Br)c(=O)[nH]c(=O)n1Cc1ccccc1 0.2%
Cc1ccc(C)c(-c2cc(C(=O)NN)c3ccccc3n2)c1 5%
O=[N+]([O-])c1ccc(C2Nc3ccc(OC(F)(F)F)cc3C3C=CCC32)cc1 (centres undefined) -9.1%
COc1cccc(/C=C(/C#N)C(=O)Nc2ccc(F)cc2)c1O 9.6%
O=C1CC(N2CCN(c3ccccc3F)CC2)C(=O)N1c1cccc(Cl)c1 (centres undefined) 5.6%
O=C(Nc1ccc(N2CCOCC2)cc1)c1ccc2c(c1)OCO2 -5.6%
O=C(NCc1ccccn1)C(=O)Nc1ccc(Br)cc1 7.9%
CCCOc1ccccc1N/C(=N/S(=O)(=O)c1ccc(C)cc1)Nc1nc(C)cc(C)n1 -1.6%
CCOC(=O)c1ccc(N2NC(=O)/C(=C/c3ccc(Br)cc3)C2=O)cc1 6.5%
COc1ccc(NC(=O)c2cccc(F)c2)cc1OC 9.7%
CCOc1ccc(C(=O)Nc2ccc(I)cc2Cl)cc1[N+](=O)[O-] 3.7%
COC(=O)c1cc(S(=O)(=O)N2CCOCC2)ccc1Cl -0.5%
COc1cc(OC)cc(C(=O)N/N=C(\C)CC(=O)Nc2ccccc2-c2ccccc2)c1 -23.1%
COc1cc(C(=O)N2CCC(Cc3ccccc3)CC2)c([N+](=O)[O-])cc1OC -4.3%
CCOc1ccc(NC(=S)NC(NC(=O)c2cccc(C)c2)C(Cl)(Cl)Cl)cc1 (centres undefined) 4.6%
O=C1/C(=C/c2ccc(Br)cc2)SC(=S)N1CCc1ccccc1 3.2%
Cc1ccc(NC(=O)c2cc(-c3ccc(C)o3)nc3ccccc23)nc1 2.7%
COc1ccc(C2SCCN2C(=O)c2cc3ccccc3oc2=O)cc1 (centres undefined) -6.8%
COc1ccc(/C=C2\C(=O)NC(=S)N(c3ccc(Br)cc3)C2=O)cc1 8.6%
O=C1C2C3CC4C2C(=O)C2(c5ccccc5)C1C3C42 (centres undefined) -6.6%
O=C(CN1C(=O)/C(=C/c2ccccc2F)SC1=S)Nc1ccccc1F -14.9%
O=C(Nc1cccc(O)c1)c1cc2nc(-c3ccc(F)cc3)cc(C(F)(F)F)n2n1 4.4%
O=c1[nH]c2ccc(Br)cc2c(-c2ccccc2)c1C1=NNC(c2ccc([N+](=O)[O-])cc2)C1 (centres undefined) 7.3%
CCOc1ccc(C(=O)Nc2ccc(O)c(-c3nc4ccccc4o3)c2)cc1[N+](=O)[O-] 7.1%
O=C(COc1ccc2ccccc2c1Br)c1ccc(Br)cc1 3%
CC(C)=CC1C(C(=O)Nc2ccc(C)cn2)C1(C)C (centres undefined) -10.2%
ONC(=Nc1ccc2c(c1)OCO2)C(=Nc1ccc2c(c1)OCO2)NO -7.5%
O=C1NC(c2ccc(Br)cc2)=N/C1=C/c1ccccc1 -7.8%
COc1ccc(CCNC(=O)COc2ccc(Br)cc2)cc1OC -20%
CCN1C(=O)/C(=C\c2cn(CCOc3ccc(Br)cc3)c3ccccc23)SC1=S 2.4%
COC(=O)c1ccc(C(=O)Nc2cc(Cl)ccc2Cl)cc1NC(=O)c1ccccc1C -11.5%
O=C(COc1cc2oc(=O)c3c(c2cc1Cl)CCCC3)OCc1ccccc1 7%
COc1ccc(C(=O)Nc2ccccc2C(=O)NCc2ccco2)cc1 4.8%
COc1cc(/C=c2\sc3nc4c(C)cc(C)cc4n3c2=O)cc(Br)c1O 5.3%
OCCNCC(O)Cn1c2ccc(I)cc2c2cc(I)ccc21 (centres undefined) -15.3%
Cc1ccc(-c2cc(C(=O)Nc3ccccc3)c3ccccc3n2)cc1 9.3%
Cc1cc(NC(=O)C2CC3CCC2C3)no1 (centres undefined) -16.7%
Cc1ccc(N(CC(O)CN2CCCC2)S(=O)(=O)c2ccccc2)cc1 (centres undefined) -3.8%
